Assay outcomes from PubChem BioAssay.
Shown are actives, neighbours in structure and some others; about 8.1% of the full set was active somewhere.
PINK1 modulator = PINK1 expression modulation. Potency, µM (top dose mostly 76.6 µM), for inactives: at the top dose activation (PINK1 increase), most hits filed as activators. PINK1 immunofluorescence, high-content cytometry, 24 h. actives 0.2% (n = 410,000); active means well fitted activation curve with a large enough effect; inconclusive means small, poorly fitted or top-dose-only effect; cell line not stated here; further: % of control where 0% means no effect; nearly all actives have a fitted effect of over 65% in size
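PINK1 protein, normally rapidly degraded, was detected by immunofluorescence after 24 hour compound treatment of a stable cell line. Titration data (5 concentrations) came from laser-scanning cytometry, with CCCP-treated wells as controls.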
Sfp PPTase inh = Sfp phosphopantetheinyl transferase inhibition | Potency, µM, without a hit: largest response in the series, negative = inhibition, hits mostly inhibitors | actives 3.5% (n = 310,000) | AID 1490 | Biochemical Sfp PPTase activity, qHTS;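 further: the enzyme is Sfp with the accession as filed and its product quenches rhodamine fluorescence; 0% = enzyme reaction without inhibitor and -100% = no enzyme wells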
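Fluorescence-quenching assay with 15 nM Sfp, 5 uM rhodamine-CoA and 12.5 uM BHQ-2-labelled ybbR peptide in pH 7.6 Hepes/MgCl2 buffer. Enzyme was pre-incubated with compound for 15 min at room temperature. Rate was taken from the 30-min fluorescence change (525/598 nm).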
ClpP mod = qHTS Assay for Activators of ClpP | actives 1.9% (n = 340,000) | AID 651965, 2013 | purified B. subtilis ClpP, FRET peptide cleavage, 20 min | Potency, µM (titrated, usually from 57.5 µM), for inactives: at the highest dose activity change, negative = active | ATP-dependent Clp protease proteolytic subunit (Bacillus subtilis (strain 168)), P80244; active means well fitted falling curve with a large enough effect; inconclusive means small, poorly fitted or top-dose-only effect; inactive means no such curve, though single readings can be large or run the other way; further: the source files actives as falling curves though it sought activators and does not explain the sign; nearly all actives have a fitted effect of over 65% in size
Target sequence (P80244 whole entry, looked up): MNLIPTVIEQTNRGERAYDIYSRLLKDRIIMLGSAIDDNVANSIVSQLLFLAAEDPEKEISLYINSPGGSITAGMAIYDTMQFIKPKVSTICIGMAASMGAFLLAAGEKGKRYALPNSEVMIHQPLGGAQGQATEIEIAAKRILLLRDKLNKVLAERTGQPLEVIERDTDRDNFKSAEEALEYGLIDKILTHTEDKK
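Buffer: 100 mM Tris/HCl pH8, 100 mM KCl, 0.05% low protease BSA, 2.5% glycerol, 0.01% Tween-20. ClpP 10 microg/mL final; 20 min RT; delta FRET normalized to ADEP and DMSO controls.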
Epigenetic derep = epigenetic control regulation, reporter derepression | AID 1865 | actives 0.2% (n = 280,000) | Potency, µM (top dose mostly 53.9 µM), for the others: at the highest dose GFP activation, actives largely listed as activators | murine LDR cells, GFP reporter derepression, 30 h; further: % of control where 0% means no effect; nearly all actives have a fitted effect of over 60% in size
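In this reporter-derepression format, murine cells bearing a silenced integrated CMV-GFP locus incubate with test compound (30 h, 37 C), then are washed and imaged; fluorescent objects of 20–120 um count as induced cells.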
RORgamma inh = ROR gamma (mouse) transcription inhibition; P51450; Drosophila S2 Gal4-RORgamma UAS-luciferase reporter, 20 h; Potency, µM (series often up to 53.6 µM), inactives show top-dose activity change, negative = inhibition, hits mostly inhibitors; actives 5.4% (n = 310,000); AID 2551; further: on the % scale 0 is the no-effect control and ±100 the full control effect; nearly all actives have a fitted effect of over 60% in size
Target sequence (P51450 whole entry, looked up, the tested form may be a part): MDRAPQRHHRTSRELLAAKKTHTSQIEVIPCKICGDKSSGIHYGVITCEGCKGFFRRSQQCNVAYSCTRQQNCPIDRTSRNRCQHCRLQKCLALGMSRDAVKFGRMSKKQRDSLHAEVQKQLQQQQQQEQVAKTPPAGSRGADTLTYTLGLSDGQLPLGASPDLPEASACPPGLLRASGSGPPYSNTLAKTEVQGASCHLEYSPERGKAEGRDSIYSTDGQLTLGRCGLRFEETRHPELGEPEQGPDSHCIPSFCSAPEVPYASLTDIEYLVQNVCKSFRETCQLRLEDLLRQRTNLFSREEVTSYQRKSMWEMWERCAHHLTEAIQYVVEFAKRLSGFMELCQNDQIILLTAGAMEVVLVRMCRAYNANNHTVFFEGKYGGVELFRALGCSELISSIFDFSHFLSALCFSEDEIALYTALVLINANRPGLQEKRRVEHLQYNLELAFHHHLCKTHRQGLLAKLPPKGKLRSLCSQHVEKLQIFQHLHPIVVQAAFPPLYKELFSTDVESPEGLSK
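Drosophila Schneider cells stably carrying a metallothionein-driven Gal4 DBD–ROR gamma fusion and a UAS-Photinus luciferase reporter were exposed to compound for 1 hr, then induced with copper sulfate (700 uM final) for 20 hr at ambient temperature before luminescence reading.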
VP16 counter = Gal4-VP16 reporter inhibition counter-screen; AID 2546; Potency, µM (series often up to 53.6 µM), for inactives: at the highest dose activity, negative = inhibition, usual class: inhibitors; Drosophila S2 Gal4-VP16 UAS-luciferase, luminescence, 20 h; actives 3.5% (n = 310,000);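 further: Gal4-VP16 expression switched on by copper sulfate through the metallothionein promoter; on the % scale 0 is the no-effect control and ±100 the full control effect; nearly all actives have a fitted effect of over 50% in size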
* marks the source's active call; other numbers are inactive results; ? = inconclusive; . = no result given; [ ] = another dose, or the depositor's remark. Unless noted, the call rests on the fitted dose curve; in most records, active means well fitted curve in the direction sought with a large enough effect; inconclusive means small, poorly fitted or top-dose-only effect, or another doubt; inactive means no such curve, though single readings can be large; an effect the other way counts as inactive or inconclusive. Potency means the concentration at half of the fitted maximal effect.

SMILES | PINK1 modulator | Sfp PPTase inh | ClpP mod | Epigenetic derep | RORgamma inh | VP16 counter
COc1cc2nc(CN(C)Cc3ccc(SC)cc3)[nH]c(=O)c2cc1OC | 3% | ? | -4% | -3% | 11% | 2%
CC(C)COc1ccc(C(=O)NCC2(N3CCN(C)CC3)CCCCC2)cc1 | 7% | . | -4% | 3% | . | .
COc1cc(C(=O)NCCCNc2nc3cc(C)c(C)cc3cc2C#N)cc(OC)c1OC | 1% | 79µM* | . | 1% | 19% | -22%
CC(=O)C(C)Oc1ccc2c3c(c(=O)oc2c1)CCCC3 (stereo unspecified) | -4% | 9% | 39% | 0% | 26% | 3%
CSc1nc2c(C)c(C)c(C)c(C)c2[nH]1 | -1% | -4% | -1% | 0% | 4% | 6%
COc1cc([N+](=O)[O-])cc(/C=C2/SC(=S)N(Cc3ccccc3)C2=O)c1O | 35µM* | 40µM* | -1% | . | ? | 5µM*
CCN(CC)c1ccc(/C=C/c2cc(-c3ccccc3)c3ccccc3n2)cc1 | 1% | 6% | -4% | 3.2µM* | -38% | 1%
CC(C)Cn1c(CNC(=O)c2ccccc2)nc2ccccc21 | -1% | -2% | -1% | 0% | 16µM* | ?
Cn1c(SCn2nnc3ccccc3c2=O)nc2ccccc2c1=O | . | 4% | . | -2% | 7% | 10%
O=C(N/N=C/c1ccncc1)c1cccc(S(=O)(=O)Nc2ccc(Cl)cc2)c1 | 1% | 56µM* | 0% | 2% | -14% | -6%
CC(C)(C)c1cc(Br)c(O)c(N=Nc2ccc(S(=O)(=O)N3CCOCC3)cc2)c1 | 1% | 3% | 0% | 1% | 6.3µM* | ?
COc1ccc(CC(=O)N2CC(=O)Nc3ccc(F)cc3C2c2ccccc2)cc1 (stereo unspecified) | -2% | . | -3% | -2% | . | .
CCNC(=O)CCSc1nc(C)cc(C)n1 | -1% | 32µM* | . | 0% | -43% | 7%
COc1ccc2c(c1)c1ncn(Cc3ccc(F)cc3)c(=O)c1n2C | 4% | 1% | -5% | 3% | 40% | 1%
Cc1cccc(C)c1NC(=S)NC1CCCCC1 | ? | 9% | -5% | 0% | 6.3µM* | 4.5µM*
O=C(c1cccn1-c1nnc(N2CCCCC2)s1)N1CCN(c2ccc(Cl)cc2)CC1 | 0% | . | -4% | 3% | . | .
COc1cc(O)c(C(C)=O)c(CC(=O)O)c1 | 0% | 89µM* | -2% | 1% | -10% | 0%
CCOc1cccc2cc(S(=O)(=O)c3ccccc3F)c(=O)oc12 | 4% | . | -1% | -1% | . | .
CC(C)N1C(=O)C2C(c3ccccc3O)NC(C)(C(=O)O)C2C1=O (stereo unspecified) | 0% | 20µM* | -1% | -1% | -9% | 2%
CCOC(=O)c1ccccc1NC(=O)c1cn(-c2ccc(C)c(C)c2)c(=O)c2ccccc12 | 4% | -3% | 13µM* | -2% | ? | -10%
COC(=O)c1ccccc1NC(=S)NC(=O)c1ccc(C)cc1 | 3% | -26% | -21% | 0% | 16µM* | ?
COc1cc(CNn2c(C)n[nH]c2=S)cc(Br)c1OCc1ccc(F)cc1 | 3% | -10% | -10% | 1% | 10µM* | -2%
O=C(NC(=S)NNC(=O)c1ccccc1[N+](=O)[O-])c1ccccc1 | -1% | 35µM* | -3% | 1% | 4.5µM* | 3.2µM*
COc1cc(OC)c(C2CC(=O)N3CN(C)CSC3=C2C#N)cc1OC (stereo unspecified) | 0% | 3.5µM* | -3% | 1% | -21% | 4%
CCCCC(=O)Nc1nnc(/C=C/c2ccc(OC)cc2)s1 | 3% | -7% | 5% | . | 2% | -13%
SMILES | PINK1 modulator | Sfp PPTase inh | ClpP mod | Epigenetic derep | RORgamma inh | VP16 counter
CCCCn1c(SCC(=O)NCCOC)nc2ccc(N3CCOCC3)cc2c1=O | 1% | 10% | ? | 0% | ? | -17%
Cc1c(Cl)cccc1NC(=S)N(Cc1ccco1)C(C)c1ccccn1 (stereo unspecified) | 1% | -10% | 0% | -2% | 10µM* | ?
CC(C)c1nc2ccc(C(=O)NCCCN3CCN(c4cccc(Cl)c4)CC3)cc2o1 | 0% | . | -1% | 1% | . | .
C/C=C\c1ccc(OC)cc1 | . | 26% | . | . | 8% | -8%
Cc1cc(C)nc(SCC(=O)c2cc3ccccc3oc2=O)n1 | 6% | 18µM* | 1% | 0% | -4% | 4%
Cc1nc2ccccc2c(=O)n1/N=C/c1ccccc1O | 1% | -6% | -2% | 1% | ? | ?
Cc1ccc(NC(=O)CS(=O)CC(=O)NC(C)CCc2ccco2)cc1Cl (stereo unspecified) | 8% | -5% | 28µM* | -2% | -10% | -6%
COc1ccc(N2CCN(C(=O)c3ccc4c(c3)NC(=O)C(CSCc3c(F)cccc3Cl)N4)CC2)cc1 (stereo unspecified) | . | -27% | . | . | -15% | 3%
CCOc1ccccc1C(=S)NC1CCCCC1 | 0% | 89µM* | -19% | . | 10µM* | ?
CC1(C)CC(=O)C(Sc2nnc(-c3ccc(O)cc3)n2CC2CCCO2)C(=O)C1 (stereo unspecified) | -3%[38.3 µM] | 45µM* | 0% | 2% | -11% | -2%
Nc1nc2c(ncn2[C@@H]2O[C@H](CO)[C@@H](O)[C@H]2O)c(=O)[nH]1 | . | 3% | . | 0% | 1% | -1%
CCN1C(=O)[C@@H]2[C@H]3C(=CC[C@H]2C1=O)C(=O)[C@H]1OC1[C@H]3O (stereo partly specified) | . | 9% | . | 14%[10.1 µM] | 2µM* | ?
CCOC(=O)C1=C(CN2CCC(C)CC2)NC(=O)NC1c1ccc(F)cc1 (stereo unspecified) | 1% | . | 0% | -1% | . | .
O=C(O)/C(=C\c1ccco1)NC(=O)c1ccccc1 | 2% | -27% | 2% | 0% | -7%[10 µM] | 7%
C=CCn1c(COc2cccc(C)c2)nnc1SCC(=O)NC(=O)NCc1ccco1 | 2%[38.3 µM] | 25µM* | -2% | -1% | ? | ?
Nn1c(C2CCCCC2)nc2ccccc2c1=O | 2% | 11% | 0% | -1% | 35% | -3%
CC(=O)c1ccc(NC(=O)CSc2nccn2Cc2ccco2)cc1 | 27% | . | 1% | 1% | . | .
N#Cc1c2c(c(-c3ccco3)[nH]c1=O)CCCC2 | -2%[38.3 µM] | 17% | -5% | 0% | -3% | 3%
N#Cc1c(SCC(=O)Nc2ccc(Cl)cc2Cl)sc2c(O)cc(=O)[nH]c12 | 32µM* | -16% | . | . | 2% | -11%
CCOc1ccc(NC(=S)c2ccc3ccccc3n2)cc1 | 2% | ? | 1% | . | 6.3µM* | ?
CCCc1cc(C(=O)OC)c(NC(=O)CCCC(=O)O)s1 | 2% | 12% | . | 3%[10.1 µM] | 2% | 4%[10 µM]
Cc1ccc(Nc2ncc(C(=O)Nc3ccc(F)cc3F)c3ccccc23)cc1Cl | 4% | . | 4% | 6% | . | .
CCOC(=O)c1c(C)n(-c2ccc(C)cc2)c2c(CC(C)=O)c(Br)c(OC)c(O)c12 | 7% | 12% | -2% | -2% | 28% | 0%
CCN(CC1COc2ccccc2O1)C(=S)NC1CC2CCC1C2 (stereo unspecified) | 1% | 7% | -2% | 0% | 8.9µM* | ?
Cc1ccc2cc(CN(C(=O)c3ccco3)c3ccccc3)c(=O)[nH]c2c1 | -1% | 28µM* | -9% | 0% | 43% | -6%
CCn1c(SCC(=O)c2c[nH]c3ccccc23)nc2cc(S(=O)(=O)N3CCOCC3)ccc21 | 4% | -6% | 28µM* | 8% | ? | -6%
CN(C(=O)CSc1nc2ccc(NC(=O)c3ccco3)cc2s1)c1ccccc1 | -1% | . | 0% | -2% | . | .
O=C(/C=C/c1ccc(O)c(O)c1)OC1C[C@](O)(C(=O)O)C[C@@H](O)[C@H]1O (stereo partly specified) | . | . | . | . | 22% | 6%
